Rows were chosen to be rich in hits. Some 19% of all compounds tested hit in one or more screens of this group.
KB-3-1 tox = kills parental KB-3-1 adenocarcinoma cells | KB-3-1 viability, CellTiter-Glo ATP luminescence, 72 h | Potency, µM (series often up to 46.1 µM), hits mostly cytotoxic | 400,000 tested, 1.4% active; note: nearly all actives have a fitted effect of over 60% in size
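Cytotoxicity in the drug-sensitive parental line KB-3-1 was scored as loss of CellTiter-Glo luminescence following 72 h incubation with compound. Values come from curve fitting of normalized concentration-response data.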
HT1080 IDH1KD tx = kills HT-1080 cells with IDH1 knockdown; HT-1080 IDH1 knockdown viability, ATP luminescence, 48 h; Potency, µM (titrated, usually from 46.1 µM), for the others: at the highest dose activity, negative = toxicity, hits mostly cytotoxic; 360,000 tested, 2% active; AID 686971;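 note: 0% = DMSO wells and -100% = cell-free medium wells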
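% activity derives from luminescence (CellTiter-Glo), normalised to DMSO and no-cell wells. HT-1080-IDH1KD cells, 750/well, had 48 h compound exposure at 37 °C.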
TDP1 cell CPT = DT40-hTDP1 cell growth loss with CPT; chicken DT40 Tdp1-/-;hTDP1 cells + 20 nM CPT, ATP luminescence, 48 h; Potency, µM (titrated, usually from 46.2 µM), for the others: top-dose activity change, negative = growth inhibition, most hits filed as inhibitors; 420,000 tested, 12% active; note: nearly all actives have a fitted effect of over 55% in size
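Cell growth measured by CellTiter-Glo luminescence after a minimum 48 h, 37 C compound exposure with 20 nM CPT in Tdp1-knockout DT40 cells stably expressing hTDP1, seeded 400/well; qHTS titration format.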
KB-V1 MDR tox = KB-V1 MDR subline cytotoxicity. Potency, µM (titrated, usually from 46.1 µM), hits mostly cytotoxic. AID 1347076. KB-V1 MDR cells viability, CellTiter-Glo, 72 h. 400,000 tested, 3.4% active; note: nearly all actives have a fitted effect of over 60% in size
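KB-V1 MDR subline cells in DMEM (phenol-red free, 10% FBS) exposed to compounds in qHTS concentration series for 72 h at 37 degrees C. Viability read by CellTiter-Glo luminescence; concentration-effect curves fitted after normalization and correction.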
DT40 TDP1 no CPT = qHTS for Inhibitors of human tyrosyl-DNA phosphodiesterase 1 (TDP1): qHTS in cells in absence of CPT | DT40 Tdp1-/- hTDP1 cells, no CPT, ATP luminescence, 48 h | Potency, µM (titrated, usually from 46.2 µM), for the others: at the highest dose activity change, negative = growth inhibition, most hits filed as inhibitors | 420,000 tested, 15% active; note: nearly all actives have a fitted effect of over 55% in size
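Chicken DT40 Tdp1-/- cells complemented with human TDP1, screened without camptothecin (DMSO vehicle only), 400 cells/well. Compounds pin-transferred, cells incubated at 37 °C for at least 48 hr. Growth read as ATP-dependent luminescence (CellTiter-Glo, 30 min at RT).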
HT1080-NT tox = kills 2HG-producing HT-1080-NT fibrosarcoma cells; HT-1080-NT fibrosarcoma viability, CellTiter-Glo ATP luminescence, 48 h; Potency, µM (doses to about 46.1 µM), inactives show top-dose activity, negative = less viability, most hits filed as cytotoxic; 360,000 tested, 1.6% active; AID 686970;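 note: NT is the 2HG producing partner of a matched IDH1 knockdown line; 0% = DMSO-treated cells and -100% = media-only wells without cells; nearly all actives have a fitted effect of over 55% in size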
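Toxicity toward the 2HG-producing NT line was scored as %Activity, normalised to DMSO and no-cell wells, from CellTiter-Glo luminescence after 48 hours' treatment.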
An asterisk follows results filed as active; i = inactive; u = inconclusive; x = no result shown; ! = repeats disagree. Calls come from the whole dose curve; as a rule, active = well fitted curve in the direction sought with a large enough effect; inconclusive = small, poorly fitted or top-dose-only effect, or another doubt; inactive = no such curve, though single readings can be large; an effect the other way counts as inactive or inconclusive. Unless noted, % is set by controls: 0 for no effect and ±100 for the full control effect; potency is the fitted concentration of half-maximal effect.

SMILES	KB-3-1 tox	HT1080 IDH1KD tx	TDP1 cell CPT	KB-V1 MDR tox	DT40 TDP1 no CPT	HT1080-NT tox
O=C(O)CSc1c(Cl)c(=O)oc2ccc(Cl)cc12	i	-1.7%	-5.2%	i	1.5%	4.6%
COc1cc(OC)c(NC(=O)c2cc(CN3CCOCC3)on2)cc1Cl	i	x	0.8%	i	-19.4%	x
CCc1ccc(Nc2n[n+](-c3ccccc3)c(-c3ccc(SC)cc3)s2)cc1	u	u	6.51µM*	i	6.51µM*	u
Clc1ccccc1-c1nnc2sc(-c3ccccn3)nn12	i	1.7%	u	i	u	-4.0%
Cc1nn(Cc2ccccc2Cl)c(C)c1NC(=O)c1nc2ncccn2n1	i	-1.5%	13µM*	i	13µM*	0.5%
CCN(C(=O)c1ccc2c(Cl)c3c(nc2c1)CCC3)c1ccc(C)c(C)c1	u	u	20.6µM*	u	20.6µM*	u
Cc1ccc2nc(N(CCCN(C)C)C(=O)c3ccc4ncsc4c3)sc2c1	i	u	16.4µM*	i	u	u
CC(C)(C)c1ccc(OCC(=O)NNC(=S)NC(=O)c2ccccc2[N+](=O)[O-])c(Br)c1	u	18.4µM*	23.1µM*	u	16.4µM*	u
CC(C)(Cc1c[nH]c2ccccc12)NCC(O)COc1ccccc1C#N (stereo unspecified)	x	x	21.1µM*	x	23.7µM*	x
[O-][n+]1c2ccccc2c2n1CCN=C2c1ccc(Cl)cc1	i	-2.9%	-12.1%	i	-22.2%	-2.5%
CN(Cc1ccc(-n2cccn2)cc1)C(=O)c1cnn2c1NC(c1ccco1)CC2C(F)(F)F (stereo unspecified)	u	-7.1%	23.1µM*	4.61µM*	16.4µM*	-7.8%
COc1ccc(NC(=O)CSc2nnnn2C2CCCC2)cc1S(=O)(=O)N1CCOCC1	i	1.1%	1.6%	i	-12.1%	7.0%
COc1ccc(C)cc1-n1c(SCC(=O)Nc2cc(C)on2)nc2ccccc2c1=O	u	-27.3%	10.3µM*	18.4µM*	13µM*	-27.5%
Cc1cccc(N2CCN(C(=O)COc3ccc4c(C)cc(=O)oc4c3C)CC2)c1C	u	u	13µM*	i	14.6µM*	-29.0%
CCc1nc2ccc(C(=O)NCCCn3ccnc3)cn2c1N(CC)CCOC	i	12.4%	-3.2%	i	8.8%	22.3%
Cc1cccc(C(=O)N2CCN(c3ccc(C(F)(F)F)cn3)CC2)c1C	i	-3.9%	13µM*	i	20.6µM*	-7.7%
CCOC(=O)c1cc(NC(=O)CC(C)(C)CC(=O)O)ccc1N1CCCCC1	i	1.4%	-5.0%	i	-11.6%	15.8%

From PubChem
